In PubChem BioAssay (NCI):
Compounds without any hit were thinned out: in the full panel of roughly 79,000, 15% have a hit. The source made the active and inactive calls. Rule as the data show it: active = growth inhibition above about 70%; inactive = the rest. Where a SMILES comes first, the peptide text is derived from it.

Columns and labels:
[1] = NCI Yeast Anticancer Drug Screen. Data for the rad50 strain (AID 155);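 also: 0% = growth of vehicle-only cultures of the same strain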; conditions: S. cerevisiae rad50 strain growth inhibition; at 50.0 µM; stronger effect = higher value
How it was run: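 A DNA repair-deficient yeast mutant serves as the test organism; compound-induced growth inhibition is calculated against vehicle-treated cells.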

[2] = NCI Yeast Anticancer Drug Screen. Data for the mec2-1 strain (AID 157); conditions: S. cerevisiae mec2-1 strain, at 50.0 µM, stronger effect = higher value
How it was run: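 mec2-1 yeast strain, carrying an alteration in DNA damage repair or cell cycle control, was exposed to compounds; growth inhibition was measured relative to vehicle-treated controls.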

[3] = NCI Yeast Anticancer Drug Screen. Data for the sgs1 mgt1 strain (AID 161);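 also: 0% = growth of cultures given vehicle only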; conditions: S. cerevisiae sgs1 mgt1 strain, at 50.0 µM, stronger effect = higher value
How it was run: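 Compounds are added to genetically altered yeast, and growth is compared with cultures given vehicle alone to give percent inhibition.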

[4] = NCI Yeast Anticancer Drug Screen. Data for the cln2 rad14 strain (AID 165);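 also: 0% = growth equal to vehicle treated cultures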; conditions: S. cerevisiae cln2 rad14 strain, at 50.0 µM, stronger effect = higher value
How it was run: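 Yeast carrying cln2 and rad14 alterations (cell cycle control and DNA damage repair) were exposed to compounds. Growth inhibition was measured against vehicle-treated controls.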

[5] = NCI Yeast Anticancer Drug Screen. Data for the bub3 strain (AID 167); conditions: S. cerevisiae bub3 mutant strain, at 50.0 µM, stronger effect = higher value
How it was run: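 Inhibition values come from growth of compound-treated mutant yeast normalised to vehicle-treated controls.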

[6] = NCI Yeast Anticancer Drug Screen. Data for the mlh1 rad18 strain (AID 175); conditions: S. cerevisiae mlh1 rad18 strain growth inhibition; at 50.0 µM; stronger effect = higher value
How it was run: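 Growth inhibition of the yeast strain was measured after compound exposure and expressed relative to vehicle-treated controls. The strain carries defined defects in DNA damage repair.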

Measured: growth inhibition

O=c1c2cccnc2[nH]c2ccc3[nH]ncc3c12
inactive: [1] -17.2% | [2] -25.9% | [3] -13.4% | [4] 26.4% | [5] -30.9% | [6] 15.6%

CC(C)N1COC(c2ccccc2)C1 (stereo unspecified)
inactive: [1] 6.05% | [2] 0.35% | [3] -19.1% | [4] -17.9% | [5] -24.9% | [6] -26.1%

CC1=C(C[Si](C)(C)C)CC(CO[Si](C)(C)C(C)(C)C)C2C(=O)N(C(=O)c3ccccc3)C(Cc3ccccc3)C12 (stereo unspecified)
inactive: [1] 21.6% | [2] 5.7% | [3] 2.05% | [4] -4.25% | [5] -3.95% | [6] 23.4%

CCCCCCCC(=O)CC(C)C
inactive: [1] 12.1% | [2] -11.7% | [3] 0.6% | [4] -2.5% | [5] -21.4% | [6] 6.65%

COC(=O)/C=C(C)/C=C/c1cc(C(C)=O)c(C)o1
inactive: [1] -2.25% | [2] -2.95% | [3] 7.85% | [4] -12.3% | [5] 29.6% | [6] -7.05%

O=[N+]([O-])c1cccc2c1ccc1nonc12
inactive: [1] 17.2% | [2] -5.15% | [3] 2.55% | [4] -52.1% | [5] -15.8% | [6] 20.5%

Cc1ccc2c(c1)C=C/C(=C/c1cc[n+](C)c3ccccc13)N2C
inactive: [1] -7.95% | [2] -22.2% | [3] 13.3% | [4] -1.05% | [5] -5.8% | [6] 1.55%

CCCCC/C(C)=N\NC(N)=S
inactive: [1] 15.6% | [2] -6.15% | [3] -15.9% | [4] 1.85% | [5] 19.8% | [6] -2.5%

COc1cc2c(c3c1c(=O)c1ccccc1n3C)C=CC1(CCCCC1)O2
inactive: [1] -12.4% | [2] -19.6% | [6] -7.4%
active: [3] 91% | [4] 86.5% | [5] 87.5%

Nc1nn2c(nc(N)c3c(N)[nH]nc32)c1N=Nc1ccc(Br)cc1
inactive: [1] -1.35% | [2] 11.8% | [3] -4.95% | [4] 10.2% | [5] 13.2% | [6] 0.1%

N=c1ccccn1CC(O)COc1ccccc1 (stereo unspecified)
inactive: [1] -11.2% | [2] -9.6% | [3] -1.6% | [4] 1.1% | [5] 4.2% | [6] -5.8%

Cc1cc2ncn(CO)c2cc1C
inactive: [1] -4.5% | [2] -0.2% | [3] 18.8% | [4] -7.4% | [5] 20% | [6] 0.75%

CCOCCOC(=O)CCCCCCCCC(=O)OCCOCC
inactive: [1] 9.7% | [2] 11.9% | [3] 12.6% | [4] 37.9% | [5] 25.6% | [6] 25.9%

CCCCCCCC/C=C/CCCCCCCC(=O)N(CCOC(=O)C(C)(C)C)CCOC(=O)C(C)(C)C
inactive: [1] 37.5% | [2] 9.5% | [3] 25.6% | [4] 24.2% | [5] -2.45% | [6] 39.2%

C=CCNC(=S)Nc1ccccc1OCC
inactive: [1] 5.2% | [2] -3.8% | [3] -5.05% | [4] -68.5% | [5] -9.6% | [6] 0.2%

CN(C)c1ccc(C=Nc2ccc3c(c2)C(N2CCOCC2)c2ccccc2-3)cc1 (stereo unspecified)
inactive: [1] -14.7% | [2] -7% | [3] -38.1% | [4] -5.3% | [5] -15.8% | [6] 0.35%

CC(C(=O)O)n1c(=O)ssc1=O (stereo unspecified)
inactive: [1] 1.95% | [2] 3.05% | [3] 1.3% | [4] -9.25% | [5] -8.7% | [6] 0%

CCCCN1C[C@H](OC(=O)CCC)[C@@H](OC(=O)CCC)[C@H](OC(=O)CCC)[C@H]1COC(=O)CCC
inactive: [1] -18.4% | [2] -15.7% | [3] -11% | [4] -5.3% | [5] -23.9% | [6] -15.7%

COc1ccc2c(c1)CCCN2
inactive: [1] -3.4% | [2] -23% | [3] -4.05% | [4] -20.1% | [5] -13.3% | [6] 3.65%

Cc1c(Cl)cccc1NC(=O)Oc1ccccc1Cc1ccccc1
inactive: [1] -0.8% | [2] 43.1% | [3] 40% | [4] -2.7% | [5] 67.5% | [6] 52.2%

O/N=C1/CCCCC1NO (stereo unspecified)
inactive: [1] -17.9% | [2] -22.9% | [3] -32.2% | [4] 15.7% | [5] -10.8% | [6] -19.7%

CCN(CC)CCNC(=O)c1ccc(NCN2C(=O)NC(c3ccccc3)(c3ccccc3)C2=O)cc1
inactive: [1] -24.1% | [2] 3.4% | [3] 8.45% | [4] 26.3% | [5] 15.7% | [6] 50.8%

COc1cccc(NC(=O)CC(=O)N/N=C/c2ccc(N(CCC#N)CCC#N)c(I)c2)c1
inactive: [1] 29.6% | [2] 8.95% | [3] 7.7% | [4] 9.55% | [5] -5.55% | [6] 28.7%

[N-]=[N+]=NC1CC(n2ccc(N)nc2=O)OC1CO (stereo unspecified)
inactive: [1] -3.9% | [2] 13.6% | [3] 0.8% | [4] -6.65% | [5] -8.95% | [6] 8.8%

CC#CCOC(=O)c1ccccc1OC(C)=O
inactive: [1] 27.8% | [2] -1.75% | [3] 23.9% | [4] 9.7% | [5] 26.9% | [6] 19.1%

CCCCCCCCCCCCCCCC(=O)CCCCCCCCCCCCCCC
inactive: [1] 21.1% | [2] -15.9% | [3] 6.35% | [4] -3.8% | [5] -0.95% | [6] 28.9%

CC(=O)Nc1ccc(/C=N/NS(=O)(=O)c2ccc(C)cc2)cc1
inactive: [1] 0.3% | [2] 34.7% | [3] 16.9% | [4] -1.85% | [5] 30.6% | [6] 17.1%

CCOC(=O)/C(=C\c1ccccc1)NC(=O)c1ccccc1
inactive: [1] 5.4% | [2] -2.75% | [3] -2.35% | [4] 7.3% | [5] 20% | [6] 4.85%

CCn1c(C)nc2c(N)cccc2c1=O
inactive: [1] 24.4% | [2] -4.75% | [3] -7.9% | [4] -6.6% | [5] -11% | [6] 2.75%

CCCCCn1cnc2cc(N3CCOCC3)c([N+](=O)[O-])cc2c1=O
inactive: [1] 4.9% | [2] 34.9% | [3] 5.75% | [4] 8.2% | [5] 18.2% | [6] 14.3%

CC(=O)SC1CC2CCC1C2 (stereo unspecified)
inactive: [1] 0.75% | [2] -18.2% | [3] -17.4% | [4] 9.95% | [5] -19.7% | [6] 15.7%

CCOc1ccc(N=Nc2c(O)n(-c3ccc(Br)cc3)c(=S)n(-c3ccc(OC)cc3)c2=O)cc1
inactive: [1] 28.8% | [2] -8.7% | [3] -9.1% | [4] -24.4% | [5] 1.35% | [6] 2.3%

COc1cc(C(=O)CCC(=O)O)c(OC)c(CBr)c1CBr
inactive: [1] -20.3% | [2] -0.4% | [3] -2.7% | [4] -23.8% | [5] -2.15% | [6] -13.8%

N=C1C(O)=CC(=O)C(O)=C1C(=O)O
inactive: [1] -9.1% | [2] 3.9% | [3] 0% | [4] 1.95% | [5] -13% | [6] 3.7%

CC(C)C1(C(C)C)OCC(CO)O1 (stereo unspecified)
inactive: [1] 9.55% | [2] -7.75% | [3] -7.85% | [4] -60.2% | [5] 16.4% | [6] -9.3%

CCC(C)C(N)C(=O)NC(C(=O)O)C(C)C (stereo not drawn) (H-Ile-Val-OH; configuration not given here)
inactive: [1] -32.4% | [2] -13.6% | [3] -0.2% | [4] -41.9% | [5] -0.25% | [6] -0.4%

Cn1ncc2c(NCc3ccccc3)ncnc21
inactive: [1] 13.2% | [2] 3.15% | [3] 23.1% | [4] -44% | [5] 2.7% | [6] 0.5%

CCOC(=N)c1ccc(C(=N)OCC)cc1
inactive: [1] -11.2% | [2] -29.4% | [3] -29.4% | [4] -20.8% | [5] -32.5% | [6] -41.7%

O=C1c2cc3c(cc2CC1Cc1ccc2c(c1)CCC2)CCC3 (stereo unspecified)
inactive: [1] -28.8% | [2] -23.8% | [3] -33.2% | [4] -34% | [5] -20.5% | [6] -33.1%

Cc1cccc2c1Oc1ccccc1C2NC(=O)OCCc1ccccc1 (stereo unspecified)
inactive: [1] -14.3% | [2] -8.25% | [3] -7.25% | [4] -9.15% | [5] -8.05% | [6] 1.25%

CNCCCc1cc(-c2ccc([N+](=O)[O-])cc2)n[nH]1
inactive: [1] -1.55% | [2] 0.5% | [3] -3.25% | [4] 12.6% | [5] 13.6% | [6] 6.6%
